Results filed as inconclusive are left out. Calls of active or inactive are those of the source. Calls come from the whole dose curve; as a rule, active = well fitted inhibition curve with a large enough effect; inconclusive = small, poorly fitted or top-dose-only effect; inactive = flat fitted curve, though single readings scatter.
How the values were obtained:
Test in all cases: Cytotoxic Profiling of Annotated Libraries Using Quantitative High-Throughput Screening (AID 1296008); note: nearly all actives have a fitted effect of over 60% in size
Conditions in all cases: Five cell lines viability, CellTiter-Glo ATP luminescence, 48-72 h; max response: active compounds read low
[1] = system: CRL-7250
Outline: (§1)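 Cells exposed to compounds for 48 or 72 hr at 37 degrees Celsius. Viability read as ATP-coupled luminescence with CellTiter-Glo after 10 min at room temperature.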

[2] = system: HEK293
Outline: as §1

[3] = system: HaCat
Outline: as §1

[4] = system: KB-3-1
Outline: as §1

[5] = system: NIH3T3
Outline: as §1
% is set by controls: 0 for no effect and ±100 for the full control effect; potency is the fitted concentration of half-maximal effect.

COc1cc([C@@H](O[C@@H]2O[C@H](CO)[C@@H](O)[C@H](O)[C@H]2O)[C@@H]2CO[C@H](c3ccc(O)c(OC)c3)[C@H]2CO)ccc1O
inactive: outcome [1] | max response [2] 2.55% | max response [3] 0.823% | max response [4] -3.03% | outcome [5]

COc1ccc(OC)c(C2C(C#N)=C(N)Oc3n[nH]c(-c4ccc5ccccc5c4)c32)c1 (stereo not given)
inactive: outcome [1] | max response [2] 0.943% | max response [3] -8.38% | outcome [4] | outcome [5]

N#Cc1ccc(C2CCCc3cncn32)cc1 (stereo not given)
inactive: max response [1] -28.9% | max response [2] -80.6% | max response [3] 3.15% | outcome [4] | outcome [5]

CC(=O)O[C@@]1(C)[C@@H]2CC(=C(C)C)C(=O)C[C@@]2(C)CC[C@H]1OC(=O)C1(C)OC1C (stereo not given in full)
inactive: max response [1] 1.92% | max response [2] -20.6% | max response [3] 0.799% | max response [4] 0.573% | outcome [5]

Cc1ccccc1NC(=O)Nc1ccc(CN2C(=O)N([C@@H](CC(C)C)C(=O)N[C@@H](CC(=O)O)c3ccccc3)C(=O)C2(C)C)cc1
inactive: max response [1] -13.5% | outcome [2] | max response [3] 3.16% | outcome [4] | max response [5] -0.819%

C/C(=C\C1CCC(C)C2CCC3(C)OC123)C(=O)O (stereo not given)
inactive: max response [1] -0.564% | max response [2] -3.45% | max response [3] 4.2% | max response [4] 8.09% | outcome [5]

CN1C(=O)N(c2cc(Cl)cc(Cl)c2)C(=O)[C@@]1(C)Cc1ccc(Br)cc1
inactive: max response [1] -11.1% | max response [2] -15.8% | max response [3] -27.7% | max response [4] 3.14% | outcome [5]

CC1=CC(=O)CC(C)(C)C1/C=C/C(C)OC1OC(COC2OCC(O)C(O)C2O)C(O)C(O)C1O (stereo not given)
inactive: max response [1] 0.665% | max response [2] -4.28% | max response [3] -0.25% | max response [4] 9.19% | outcome [5]

O=C(OC[C@H]1O[C@@H](Oc2ccccc2CO)[C@H](O)[C@@H](O)[C@@H]1O)c1ccccc1
inactive: max response [1] -0.775% | max response [2] 0.13% | max response [3] 0.855% | max response [4] 3.27% | outcome [5]

CC1=COC(OC2OC(CO)C(O)C(O)C2O)C2C(CO)CC(OC(=O)/C=C/c3ccc(O)cc3)C12 (stereo not given)
inactive: max response [1] 0.792% | max response [2] 0.352% | max response [3] 1.84% | outcome [4] | outcome [5]

O=C(Nc1cc(-c2ccccc2)nn1-c1ccccc1)c1ccc([N+](=O)[O-])cc1
inactive: max response [1] -6.57% | max response [2] -12.1% | max response [3] 1.9% | max response [4] -7.82% | outcome [5]

CC1=CCC[C@@H]2[C@](CCc3ccoc3)(C(=O)O)[C@H](C)CC[C@@]12C
inactive: max response [1] -2.77% | max response [2] -3.43% | max response [3] -10.6% | max response [4] 8.82% | outcome [5]

Cc1cc(CNC(=O)c2cc(C(=O)NCc3ccc(F)c(C)c3)ncn2)ccc1F
inactive: max response [1] 4.78% | max response [2] 1.88% | max response [3] -0.507% | outcome [4] | outcome [5]

CC1(C)CC[C@]2(C(=O)O)CC[C@]3(C)C(=CCC4[C@@]5(C)CC[C@H](O[C@H]6O[C@H](C(=O)O)[C@@H](O)[C@H](O[C@@H]7O[C@H](CO)[C@H](O)[C@H](O)[C@H]7O)[C@H]6O)C(C)(C)C5CC[C@]43C)[C@@H]2C1 (stereo not given in full)
inactive: outcome [1] | outcome [2] | max response [3] 3.39% | max response [4] 4.97% | max response [5] -6.78%

C[C@@H]1[C@H]2[C@H](O[C@@H]3O[C@H](CO)[C@@H](O)[C@H](O)[C@H]3O)OC=C(C(=O)O)[C@H]2C[C@@H]1OC(=O)/C=C/c1ccc(O)cc1
inactive: max response [1] -1.73% | outcome [2] | max response [3] -1.65% | max response [4] 7.88% | max response [5] 1.42%

Cc1ccc(C)c(NC(=O)CNS(=O)(=O)c2ccc3[nH]c(=O)oc3c2)c1
inactive: outcome [1] | max response [2] -17.1% | max response [3] -0.793% | max response [4] 8.68% | outcome [5]

CC(C(=O)Nc1cc(C#N)ccc1CCCC(=O)O)c1ccc(F)c2ccccc12 (stereo not given)
inactive: max response [1] -4.54% | max response [2] -6.85% | max response [3] -4.32% | max response [4] 5.51% | outcome [5]

C=C1CC23CC1CCC2C12OC(=O)C(C)(C(O)C(O)C1O)C2C3C(=O)O (stereo not given)
inactive: max response [1] -6.36% | max response [2] -2% | max response [3] 2.72% | outcome [4] | outcome [5]

CC(C)C(NC(=O)c1ccc(O)cc1)C(=O)N1CCCC1C(=O)Nc1c(O)cccc1C(=O)O (stereo not given)
inactive: max response [1] -0.89% | max response [2] -9.61% | max response [3] -4.47% | max response [4] 5.36% | outcome [5]

Cc1nnc(-c2sc(NC(=O)[C@H](C(C)C)n3c(=O)[nH]c4ccccc4c3=O)nc2C)o1
inactive: max response [1] -59.8% | max response [2] -6.7% | max response [3] -23.8% | max response [4] 8.7% | outcome [5]

NC(N)=NCCC[C@H](NC(=O)c1sccc1NS(=O)(=O)c1cccc2nsnc12)C(=O)O
inactive: outcome [1] | max response [2] -1.44% | max response [3] -1.15% | outcome [4] | outcome [5]

CC1=C[C@H](O)[C@H]2C(C)(C)CCC[C@]2(C)[C@@]1(O)CO
inactive: max response [1] -1.57% | max response [2] -4.11% | max response [3] 3.1% | outcome [4] | outcome [5]

C=C(CCO)C(=O)OCC1OCC(OC(=O)C(=C)CCO[C@@H]2O[C@H](COC(=O)C(=C)CCO[C@@H]3O[C@H](CO)[C@@H](O)[C@H](O)[C@H]3O)[C@@H](O)[C@H](O)[C@H]2O)C(O)C1O (stereo not given in full)
inactive: max response [1] 0.815% | outcome [2] | max response [3] -17.9% | max response [4] 0.844% | max response [5] 3.62%

CO[C@@H]1[C@]2(O)C(=O)N3/C=C\C(C)(C)c4[nH]c5ccccc5c4/C=C\3C(=O)N2[C@]23[C@H](CO)C(C)(C)N2c2ccccc2[C@]13O
inactive: max response [1] 1.93% | max response [2] 0.736% | max response [3] -14.4% | max response [4] 7.79% | outcome [5]

Cc1ccc2[nH]c(=O)c(C3=NN(C(=O)CCC(=O)O)C(c4ccc(Br)cc4)C3)c(-c3ccccc3)c2c1 (stereo not given)
inactive: max response [1] 0.735% | max response [2] 1.24% | max response [3] -0.37% | max response [4] 4.72% | outcome [5]

COc1cc(C[C@@]2(O)CO[C@@H](c3ccc(O[C@@H]4O[C@H](CO)[C@@H](O)[C@H](O)[C@H]4O)c(OC)c3)[C@H]2CO)ccc1O
inactive: max response [1] -6.96% | max response [2] 0.509% | max response [3] -8.64% | max response [4] 1.94% | outcome [5]

CC1(C)OC(=O)CC(O)C2(C)C1CC(=O)C1(C)C2C(O)CC2(C)C(c3ccoc3)OC(=O)C3OC321 (stereo not given)
inactive: max response [1] -14.5% | outcome [2] | max response [3] -9.13% | outcome [4] | max response [5] -11.7%

C/C=C(\C)C(=O)OC[C@H]1O[C@@H](O[C@H]2[C@@H](O[C@H]3O[C@H](COC(=O)/C(C)=C/C)[C@@H](O)[C@H](O)[C@H]3O[C@@H]3O[C@H](COC(=O)/C(C)=C/C)[C@@H](O)[C@H](OC(=O)/C(C)=C/C)[C@H]3O)O[C@H](COC(=O)/C(C)=C/C)[C@@H](O)[C@@H]2O)[C@H](O)[C@@H](O)[C@@H]1O
inactive: max response [1] -1.79% | max response [2] -2.95% | max response [3] -1.65% | max response [4] 7.25% | outcome [5]

COc1ccc([C@H]2OC[C@H]3[C@@H]2CO[C@@H]3c2ccc(O[C@@H]3O[C@H](CO)C(O)[C@H](O)[C@H]3O)c(OC)c2)cc1OC (stereo not given in full)
inactive: max response [1] -2.87% | max response [2] 1.89% | max response [3] -9.63% | max response [4] -3.78% | outcome [5]

CC(=O)NCC1CN(c2ccc(-c3ccc(CNCc4cn[nH]n4)cc3)c(F)c2)C(=O)O1 (stereo not given)
inactive: max response [1] 0.231% | max response [3] 1.71% | max response [4] -15.8% | outcome [5]
active: Potency [2] 1.3 µM

CC(=O)O[C@@H]1[C@H](OC(C)=O)C[C@@]2(C)C(CC[C@@H](C)[C@]23Cc2c(O)cc4c(c2O3)CN([C@@H](CCC(=O)O)C(=O)O)C4=O)C1(C)C (stereo not given in full)
inactive: max response [1] -2.81% | max response [2] -1.84% | max response [3] -30.9% | max response [4] 5.86% | outcome [5]

CCN=C1N[C@@H]2[C@@H](O)[C@H](O)[C@@H](CO)O[C@@H]2S1
inactive: max response [1] 3.4% | max response [2] -6.92% | max response [3] 2.86% | max response [4] 6.7% | outcome [5]

CC(C)(C)NS(=O)(=O)c1ccc(-c2ccc3[nH]nc(N)c3c2)cc1
inactive: max response [1] -6.71% | max response [2] -2.12% | max response [3] -19% | max response [4] 8.07% | outcome [5]

COC(=O)C[C@@H]1C(C(=O)O)=CO[C@@H](O[C@@H]2O[C@H](CO)[C@@H](O)[C@H](O)[C@H]2O)/C1=C\COC(=O)/C=C/c1ccc(O)c(OC)c1
inactive: max response [1] 2.29% | max response [2] -2.42% | max response [3] -1.38% | outcome [4] | outcome [5]

C=C1CCc2occ(C)c2[C@H]2[C@H]1[C@@]13O[C@@]1(C[C@@H](C)[C@H]3OC(C)=O)[C@H]1O[C@@]21C
inactive: max response [1] 2.94% | outcome [2] | max response [3] -22% | outcome [4] | max response [5] -1.13%

CN(C)CC(c1ccc(O)cc1)C1(O)CCCCC1 (stereo not given)
inactive: max response [1] 2.79% | max response [2] 2.78% | max response [3] -0.565% | outcome [4] | outcome [5]

CN(C)C(=O)C(O)C(Cc1ccccc1)NC(=O)c1cc2cc(Cl)ccc2[nH]1 (stereo not given)
inactive: outcome [1] | outcome [2] | max response [3] -1.1% | max response [4] 5.45% | max response [5] -2.44%

C=C[C@H]1[C@H](O[C@@H]2O[C@H](CO)[C@@H](O)[C@H](O)[C@H]2O)OC=C2C(=O)N3Cc4c([nH]c5ccccc5c4=O)[C@@H]3C[C@H]21
inactive: outcome [1] | outcome [2] | max response [3] -8.84% | outcome [4] | max response [5] -10.2%

From PubChem BioAssay (NCATS)
